Experimental data published in PubChem BioAssay (NCATS).
Results filed as inconclusive are left out. Entries that show only a call come without a potency. Activity calls are given as the source filed them. Unless noted, the call rests on the fitted dose curve; in most records, active means well fitted inhibition curve with a large enough effect; inconclusive means small, poorly fitted or top-dose-only effect; inactive means flat fitted curve, though single readings scatter.

system: not listed separately; experiment: Confirmatory qHTS for activators (rescue) of SARS-CoV-2 Cytopathic Effect (CPE) (AID 1508606; calls by dose curve; further: nearly all actives have a fitted effect of over 70% in size; further: potency means the concentration at half of the fitted maximal effect); settings: Vero E6 SARS-CoV-2 CPE rescue, viability luminescence; series mostly up to 20 µM

Row | SMILES | Potency
1 | Cn1c(NC[C@@H](N)Cc2ccccc2)nc(-c2ccncc2)c(-c2ccc3ccccc3c2)c1=O | 6.31 µM (active)
2 | OC1CCC(Oc2cccc3cnc(Nc4ccc5nc[nH]c5c4)nc23)CC1 (centres undefined) | 4.47 µM (active)
3 | COCCN1CCN(Cc2ccc(-c3n[nH]c4c3C(=O)c3c(NC(=O)NN5CCOCC5)cccc3-4)cc2)CC1 | 2.82 µM (active)
4 | Cc1nc2ccc(-n3ncc(C(=O)c4cc5ccccc5[nH]4)c3N)cc2[nH]1 | inactive

target: Calcium and integrin-binding protein 1 (Homo sapiens) (UniProt Q99828); experiment: Primary qHTS for Identification of Calcium Integrin Binding Protein 1 (CIB1) Competitor (AID 1508620); settings: CIB1-GST / FITC-alphaIIb peptide fluorescence polarization; series mostly up to 114 µM;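 further: GST tagged CIB1 binding a fluorescein labelled alphaIIb integrin peptide tracer; top concentration of the series differs between compounds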
Procedure, shortened: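 Fluorescence polarization competition: GST-tagged CIB1 (1 uM final) preincubated with compound 15 min at room temperature, then FITC-labelled alphaIIb peptide (100 nM final) added. After 15 min at room temperature, polarization read at Ex 480/Em 540.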

Chain of Calcium and integrin-binding protein 1 (Homo sapiens) (Q99828 whole entry, looked up): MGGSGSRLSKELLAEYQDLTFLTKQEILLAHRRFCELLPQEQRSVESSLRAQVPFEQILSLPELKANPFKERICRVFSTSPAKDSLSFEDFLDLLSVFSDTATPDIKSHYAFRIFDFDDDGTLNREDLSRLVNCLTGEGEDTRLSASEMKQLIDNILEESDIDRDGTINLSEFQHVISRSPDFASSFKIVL

Row | SMILES | outcome
5 | CCOc1ccc(CCNC(=O)c2cc3cnccc3n2Cc2cccc(C)n2)cc1OCC | inactive
6 | Cc1cccc(-n2cnc3cc(C(=O)N4CCCC(C)C4)ccc32)c1 (centres undefined) | inactive
7 | Cc1c(P(=S)(c2ccccc2)c2ccccc2)[n+]2ccccc2n1C | inactive
8 | CCc1nn2c(=O)c(C)c(N3CCNCC3)nc2s1 | inactive
9 | CN1CC[C@@]2(C)c3cc(O)ccc3N(C)C2O1 (some centres undefined) | inactive
10 | Cn1c(-c2ccccc2)c(P(=S)(c2ccccc2)c2ccccc2)c2ccccc21 | inactive
11 | CCCc1ccc(NC(=O)c2ccc3c(c2)NC(=O)CS3)cc1 | inactive
12 | CCOc1ccc(CCNC(=O)c2cc3ccccc3n2CCN2CCOCC2)cc1OCC | inactive
13 | Cn1cc(P(=S)(c2ccccc2)c2ccccc2)c2ccccc21 | inactive
14 | CCOc1ccc(CCNC(=O)c2ccccc2)cc1OCC | inactive
15 | CCc1nn2c(=O)cc(N3CCN(C)CC3)nc2s1 | inactive
16 | CCOc1ccc(CCNC(=O)c2cc3ccccc3n2Cc2cccc(C)n2)cc1OCC | inactive
17 | Cc1cccc(C)c1OP(=O)(OCc1c(-c2ccccc2)no[n+]1[O-])Oc1c(C)cccc1C | inactive
18 | N#Cc1c(-c2cccc(-c3no[n+]([O-])c3C#N)c2)no[n+]1[O-] | inactive
19 | CCOc1ccc(CCNC(=O)c2cc3sccc3n2CCN(C)C)cc1OCC | inactive
20 | O=C1CCCC2=C1C(c1[nH]ncc1Cl)N=C(Nc1nc3ccc(F)cc3o1)N2 (centres undefined) | inactive
21 | CCOc1ccc(CCNC(=O)c2cc3ccncc3n2Cc2cccc(C)c2)cc1OCC | inactive
22 | S=P(c1ccccc1)(c1ccccc1)c1c(-c2ccccc2)[nH]c2ccccc12 | inactive

Row | SMILES | outcome
23 | CC(=O)Nc1ncc(S(=O)(=O)N2CCOCC2)s1 | inactive
24 | CC1=C(C(=O)Nc2nccs2)C(c2ccccc2Br)N=C(Nc2nc3ccccc3o2)N1 (centres undefined) | inactive
25 | CCOc1ccc(CCNC(=O)c2ccc(C(=O)c3ccccc3)cc2)cc1OCC | inactive
26 | Cc1nn2c(=O)cc(N3CCNCC3)nc2s1 | inactive
27 | S=P(c1ccccc1)(c1ccccc1)c1c[nH]c2ccccc12 | inactive
28 | Cc1cc(C)c(OP(=O)(OCc2c(-c3ccccc3)no[n+]2[O-])Oc2c(C)cc(C)cc2C)c(C)c1 | inactive
29 | O=S(=O)(Nc1cccc2ccncc12)c1ccc(NCc2cccc(Cl)c2O)cc1 | inactive
30 | Cc1cccc2nc(NC3=NC(c4[nH]ncc4Cl)C4=C(CCCC4=O)N3)oc12 (centres undefined) | inactive
31 | CCOc1ccc(CCNC(=O)c2ccc(Oc3ccccc3)cc2)cc1OCC | inactive
32 | CCOC(=O)C1CCN(C(=O)C2(NC(=O)Nc3ccccc3Cl)CCCC2)CC1 | inactive
33 | Cn1cc(Br)c(C2N=C(Nc3nc4ccccc4o3)NC3=C2C(=O)CCC3)n1 (centres undefined) | inactive
34 | Cc1[nH]c2ccccc2c1P(=S)(c1ccccc1)c1ccccc1 | inactive
35 | O=S(=O)(Nc1ccccc1)c1ccc(NCc2ccc(Br)cc2O)cc1 | inactive
36 | CCOc1ccc(CCNC(=O)c2cc3cccnc3n2Cc2cccc(C)n2)cc1OCC | inactive
37 | Cc1nc2ccccn2c1P(=S)(c1ccccc1)c1ccccc1 | inactive
38 | COc1cccc(CNc2ccc(C(=O)Nc3nccs3)cc2)c1O | inactive
39 | COc1cccc(CNc2ccc(S(=O)(=O)Nc3nc(C)c(C)s3)cc2)c1O | inactive
